Screening results from PubChem BioAssay.
Hits are enriched below; roughly 3.4% of the tested compounds scored in any of these assays.
TEAD-YAP inh = TEAD-YAP interaction inhibition. 640,000 tested, 1.4% active. HEK-TIYL cells, TEAD-Gal4/YAP UAS-luciferase luminescence. AID 1259422. inhibition, % at 9.12 µM; in the data active = inhibition above about 32%;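 also: 0% = median of test compound wells and 100% = reference inhibitor wells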
FBW7 act = human FBW7 E3 ligase activation, primary screen; AID 1259310; 650,000 tested, 0.13% active; AlphaScreen FBW7–phospho-cyclin E peptide binding, activator screen; normalized activity (activation), % at 26.1 µM; Q969H0; in the data active = normalized activity above about 1.9%;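 also: purified mutant Fbw7 with reduced substrate affinity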
MITF inh = inhibitors of human MITF; O75030; AlphaScreen MITF homodimerization, bead proximity signal; inhibition, % at 2.6 µM; 650,000 tested, 0.91% active; AID 1259374; in the data active = inhibition above about 50%;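 also: 0% = vehicle wells with protein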
GPR151 ag = activators of human GPR151; activation, % at 11.2 µM; AID 1508602; 650,000 tested, 1% active; Q8TDV0; PathHunter beta-arrestin GPR151 cells, luminescence; in the data active = activation above about 4.9%;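 also: 0% = median of compound wells and 100% = cells with positive control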
Target sequence (Q8TDV0 whole entry, looked up): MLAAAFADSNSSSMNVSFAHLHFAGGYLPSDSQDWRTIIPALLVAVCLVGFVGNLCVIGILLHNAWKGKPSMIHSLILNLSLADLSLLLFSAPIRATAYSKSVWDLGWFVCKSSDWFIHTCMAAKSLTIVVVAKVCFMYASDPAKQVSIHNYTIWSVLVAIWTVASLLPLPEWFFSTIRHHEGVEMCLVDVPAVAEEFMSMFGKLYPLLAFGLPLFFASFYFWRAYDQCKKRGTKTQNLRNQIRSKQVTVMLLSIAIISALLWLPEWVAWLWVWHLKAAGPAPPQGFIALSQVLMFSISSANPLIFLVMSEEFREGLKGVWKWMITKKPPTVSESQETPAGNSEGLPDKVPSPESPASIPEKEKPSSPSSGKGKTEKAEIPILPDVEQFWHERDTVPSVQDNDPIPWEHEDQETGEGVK
MITF inh conf = confirmation of human MITF inhibitors; AID 1259372; 4,700 tested, 16% active; shares compounds with MITF inh; inhibition, % at 2.6 µM; AlphaScreen MITF homodimerization, biotin/His-MITF beads;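 active = inhibition above a cutoff derived from the DMSO control wells, cut at about 28% in these data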;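 also: 0% = MITF dimer wells with DMSO only; inhibitors lower the bead chemiluminescence by keeping MITF from dimerizing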
AlphaScreen intf2 = counter-screen: compounds optically interfering with AlphaScreen | shares compounds with MITF inh | LysRS AlphaScreen counterscreen, signal interference, triplicate | inhibition, % at 2.6 µM | 4,700 tested, 7.6% active;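 active = inhibition above a cutoff derived from the DMSO control wells, cut at about 30% in these data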
* = called active by the depositor; . = no result given.

SMILES | TEAD-YAP inh | FBW7 act | MITF inh | GPR151 ag | MITF inh conf | AlphaScreen intf2
C=CCNC(=O)C1CCCN1C(=O)NC1CCCCC1 (stereo not drawn) | 9 | 0 | 66* | 1 | 5 | 10
Oc1ccc(Sc2ccc(O)cc2)cc1 | -2 | 0 | 3 | 0 | . | .
COc1ccccc1Nc1c2c(nc3ncnn13)CCC2 | -7 | 0 | 1 | 0 | . | .
C/C(=N\Nc1ccc(S(=O)(=O)N2CCCC2)cc1[N+](=O)[O-])c1ccco1 | -3 | 0 | 9 | -1 | . | .
COc1ccc(OC)c(CN2CCN(Cc3ccccc3Cl)CC2)c1 | -2 | 0 | 77* | -1 | 14 | 16
O=C(c1ccc([N+](=O)[O-])cc1)N1CCN(Cc2ccccn2)CC1 | 3 | 0 | 64* | 0 | -10 | -5
CCS(=O)(=O)N1CCN(C(C)CCc2ccccc2)CC1 (stereo not drawn) | 18 | 0 | 51* | 1 | 6 | 12
Ic1ccc(OCCCNC2CCCC2)cc1 | 13 | 0 | 9 | 1 | . | .
CCOC(=O)C1CCN(C/C=C/c2ccccc2[N+](=O)[O-])CC1 | 5 | 1 | 54* | -1 | -13 | -7
CCN(CC)c1ccc(C(c2c(C)[nH][nH]c2=O)c2c(C)[nH][nH]c2=O)cc1 | 10 | -1 | 77* | 0 | 71* | -2
Cc1cccc(NC(=O)c2cccc(-n3cc(NC(=O)Cc4ccccc4C)cn3)c2)c1 | -5 | 0 | -15 | 3 | . | .
CCOc1ccc(Cl)cc1S(=O)(=O)n1ccc(C)n1 | -11 | 0 | 12 | 0 | . | .
C[n+]1cccc(/C=C2/c3ccccc3-c3ncccc32)c1 | 0 | 0 | -1 | 0 | . | .
Cc1nc(NCc2ccc3c(c2)CCO3)sc1-c1ccn(CCN2CCOCC2)n1 | -2 | 0 | 2 | 1 | . | .
CC1CCC(N2CCN(Cc3ccccc3F)CC2)CC1 (stereo not drawn) | 7 | 0 | 63* | -1 | -4 | 10
Fc1ccccc1CN1CCC(N2CCN(c3ccccc3)CC2)CC1 | -4 | 0 | 53* | -1 | 2 | 9
CC1CCCN(C(=O)C2CCN(Cc3ccccc3F)CC2)C1 (stereo not drawn) | 6 | 0 | 67* | 0 | -12 | -10
CCOC(=O)N1CCN(C(=O)C2CCN(Cc3cccc4ccccc34)CC2)CC1 | -4 | 0 | 51* | 0 | 11 | 18
COc1ccc(OC)c(CNc2ncc(-c3ccc(Br)cc3)n2C)c1 | 3 | 0 | 35 | 0 | . | .
O=S(=O)(c1cccs1)N1CCN(CC(O)COc2ccccc2F)CC1 (stereo not drawn) | -4 | 0 | 66* | -2 | -15 | -2
CCOc1cc(Cl)c(/C=C2/NC(=O)NC2=O)cc1OCC | -11 | 0 | 4 | -1 | . | .
CCOc1cc(CN2CCN(S(=O)(=O)c3ccccc3[N+](=O)[O-])CC2)ccc1OC | -10 | 0 | 66* | 2 | 9 | 13
O=S(=O)(c1ccc2ccccc2c1)N1CCC(N2CCN(Cc3ccccc3)CC2)CC1 | 11 | 0 | 57* | -2 | 6 | 15
O=C(Cc1cn2ccsc2n1)N/N=C/c1ccc([N+](=O)[O-])o1 | 19 | -1 | 70* | -1 | 92* | 40*
COc1cccc(CN2CCN(S(=O)(=O)c3ccccc3[N+](=O)[O-])CC2)c1 | -2 | 0 | 66* | 0 | 9 | 11
SMILES | TEAD-YAP inh | FBW7 act | MITF inh | GPR151 ag | MITF inh conf | AlphaScreen intf2
CCCOC(=O)c1cccc(NC(=O)COc2ccccc2OC)c1 | -6 | 0 | -7 | 1 | . | .
CCN(c1ccccc1)S(=O)(=O)c1ccc2c(c1)oc(=O)n2C | 7 | 0 | -10 | 0 | . | .
C/C=C/c1ccc(OCCn2cncn2)c(OC)c1 | -5 | 0 | 55* | 0 | 13 | 17
CC(=O)c1ccc(Oc2ccc(-c3cnc4ccccc4n3)cc2[N+](=O)[O-])cc1 | -4 | 0 | 2 | 0 | . | .
COc1cccc(C2(CC(=O)N3CCN(C)C(C)C3)CC(=O)N(CCN(C)C)C2=O)c1 (stereo not drawn) | 5 | 0 | 6 | 1 | . | .
Cc1nn(C)c(C)c1CCC(=O)N1CCN(c2ncccn2)CC1 | -2 | 0 | 72* | -1 | 9 | 14
CC1(C2CC2)NC(=O)N(CC(=O)Nc2ccccc2F)C1=O (stereo not drawn) | -4 | 0 | 67* | 1 | 10 | 7
CC1=NN(c2cccc(Cl)c2)C(=O)/C1=C/c1cc2c(cc1Cl)OCO2 | 2 | 0 | 8 | 1 | . | .
O=C(c1ccccc1)c1ccc(OCCN2CCOCC2)cc1 | -14 | 0 | 83* | 0 | 2 | 4
O=C(/C=C/c1ccccc1)c1c(O)c2ccccc2[nH]c1=O | 4 | 0 | 5 | 1 | . | .
CNC(=O)c1ccccc1Nc1cc(Nc2ccc(-c3cncnc3)cc2OC)ncc1C(F)(F)F | 13 | 2 | 36 | 0 | . | .
COC(=O)c1ccccc1N=C/C(C(=O)C(F)(F)F)=C(\O)c1cccs1 | -16 | 0 | 5 | -1 | . | .
CCCCCCOc1ccc(C(=O)Nc2nccs2)cc1 | -10 | 0 | 15 | -2 | . | .
NS(=O)(=O)c1cccc(NS(=O)(=O)c2cccc([N+](=O)[O-])c2)c1 | -9 | 4.6* | -3 | 1 | . | .
CC1(C2CC2)NC(=O)N(CC(=O)Nc2ccc(S(=O)(=O)N3CCCCC3)cc2)C1=O (stereo not drawn) | 0 | 1 | 62* | -1 | 5 | 11
Cc1nc(-c2ccccc2)sc1CC(=O)NCCC1=CCCCC1 | -11 | 0 | 1 | 0 | . | .
c1ccc(CN2CCC(NCc3c[nH]c4ccccc34)CC2)cc1 | -3 | 0 | 62* | -1 | 12 | 17
COc1ccc2c(c1)-c1cc(Cl)ccc1S(=O)(=O)N2S(=O)(=O)c1ccc(C)cc1 | 2 | 0 | 5 | 0 | . | .
O=C(CNC(c1ccccc1)c1ccccc1)NNC(=O)c1ccccc1Br | 1 | 0 | 63* | 0 | 9 | 17
Cc1sc(Nc2ccccc2)nc1-c1cc2ccccc2oc1=O | -82 | 0 | 15 | -2 | . | .
COc1cccc(C=O)c1OCCCCN1CCN(C)CC1 | 8 | 0 | 66* | 1 | -2 | 1
O=[N+]([O-])c1cccnc1Sc1n[nH]c(-c2ccccc2F)n1 | 4 | 0 | 13 | -1 | . | .
Cc1ccc(-n2[nH]c(C)c(C=Nc3ccc(S(=O)(=O)N4CCCCC4)cc3)c2=O)cc1C | -7 | 0 | 7 | -2 | . | .
CC(=O)N(/C=C1\Sc2ccccc2C1=O)c1ccc(I)cc1 | -11 | 0 | -8 | 0 | . | .
CCOc1ccc(-c2cn3nc(COc4ccc(Cl)cc4Cl)n4c3c2CCCC4)cc1 | -16 | 1 | 59* | -2 | -9 | -5
COc1ccc(NC(=O)c2cnc(N3CCN(c4ccccn4)CC3)c3ccccc23)cc1Cl | 19 | 0 | -3 | -1 | . | .
O=C(Nc1ccccc1C(=O)NC1CCCCC1)c1cccc(S(=O)(=O)NC2CCCCC2)c1 | 3 | 0 | 15 | 0 | . | .
